# Experimental data: PubChem BioAssay
# Tests used:
# [1] = system: Human papillomavirus type 1a protein E7 (residues 44-93); experiment: HPV1a E7 fragment binders on microarrays, primary screen, biochemical, small-molecule microarray, residues 44-93, 635 nm fluorescence (AID 1108); settings: small-molecule microarray binding, fluorescence 635 nm; higher = more signal;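 note: E7 fragment applied at 1 µg/mL in TBST for 1 h at 4 C; score combines spot fluorescence with its signal to noise ratio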
# [2] = modulators of HCV replicon luciferase signal, primary screen, HCV replication inhibitor project, Huh7 cells, luciferase reporter (AID 1109); settings: 48 h, higher = more signal;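 note: huh7 hepatoma cells harbouring a luciferase neomycin HCV replicon reporter; luciferase luminescence as measure of HCV replicon replication; test concentration not given here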
# [3] = target: Left-right determination factor 2 (Homo sapiens) (UniProt O00292); experiment: LEFTY2 binders on small-molecule microarrays, primary screen, biochemical, small-molecule microarray, 635 nm fluorescence scan (AID 1110); settings: LEFTY2 binding, higher = more signal
# Left-right determination factor 2 (Homo sapiens), sequence (O00292 whole entry, looked up): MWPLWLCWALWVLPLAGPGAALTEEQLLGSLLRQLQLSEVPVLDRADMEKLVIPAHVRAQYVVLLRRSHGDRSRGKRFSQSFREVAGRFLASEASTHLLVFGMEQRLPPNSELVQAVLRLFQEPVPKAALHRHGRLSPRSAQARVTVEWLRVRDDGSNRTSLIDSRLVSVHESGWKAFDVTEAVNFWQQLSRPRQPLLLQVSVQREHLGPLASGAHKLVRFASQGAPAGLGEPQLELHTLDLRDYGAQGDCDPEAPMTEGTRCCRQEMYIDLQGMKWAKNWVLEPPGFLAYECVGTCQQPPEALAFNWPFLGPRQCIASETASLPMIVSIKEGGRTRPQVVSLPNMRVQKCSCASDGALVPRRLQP
# [4] = target: Calmodulin-1 (Homo sapiens) (UniProt P0DP23); experiment: CALM1 binders on microarrays, EGTA buffer, profiling panel, biochemical, small-molecule microarray, Cy5-labelled CALM1 (AID 1111); settings: Cy5-CALM1 binding fluorescence, higher = more signal;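 note: labelled calmodulin applied in Tris saline Tween buffer holding calcium plus EGTA and DTT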
# [5] = target: Calmodulin-1 (Homo sapiens) (UniProt P0DP23); experiment: calcium-bound CALM1 binders on microarrays, profiling panel, artefact control for SMM control-protein annotation, biochemical, small-molecule microarray, Cy5-labelled CALM1, plus calcium (AID 1112); settings: Cy5-CALM1 binding fluorescence, higher = more signal;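 note: score merges spot fluorescence with signal to noise from triplicate slides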
# [6] = small-molecule microarray binders of probe aWnt5a, primary screen, biochemical, biotinylated probe, 635/667 nm fluorescence (AID 1113); settings: higher = more signal;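 note: score merges 667 nm fluorescence intensity with signal-to-noise per printed feature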
# [7] = small-molecule microarray binders of probe aShh, primary screen, biochemical, biotinylated probe, 635/667 nm fluorescence (AID 1114); settings: higher = more signal;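 note: probe is biotin-labelled aShh protein from a stem cell growth factor screen; measures binding of labelled protein to compounds printed on the slide; score merges feature fluorescence at 667 nm with signal-to-noise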
# [8] = small-molecule microarray binders of probe aNog, primary screen, biochemical, biotinylated probe, 635/667 nm fluorescence (AID 1115); settings: higher = more signal;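 note: probe is biotinylated aNog protein used at 0.15 µg/mL for 1 h at 4 C; z-score combines 667 nm fluorescence of each spot with its signal to noise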
# [9] = target: Torsin-1A-interacting protein 1 (Homo sapiens) (UniProt Q5JTV8); experiment: LAP1 binders from COS7 cell lysate, primary screen, small-molecule microarray, 635/667 nm fluorescence (AID 1116); settings: COS7-hLAP1 lysate binding, 635 nm fluorescence, higher = more signal
# Torsin-1A-interacting protein 1 (Homo sapiens), sequence (Q5JTV8 whole entry, looked up): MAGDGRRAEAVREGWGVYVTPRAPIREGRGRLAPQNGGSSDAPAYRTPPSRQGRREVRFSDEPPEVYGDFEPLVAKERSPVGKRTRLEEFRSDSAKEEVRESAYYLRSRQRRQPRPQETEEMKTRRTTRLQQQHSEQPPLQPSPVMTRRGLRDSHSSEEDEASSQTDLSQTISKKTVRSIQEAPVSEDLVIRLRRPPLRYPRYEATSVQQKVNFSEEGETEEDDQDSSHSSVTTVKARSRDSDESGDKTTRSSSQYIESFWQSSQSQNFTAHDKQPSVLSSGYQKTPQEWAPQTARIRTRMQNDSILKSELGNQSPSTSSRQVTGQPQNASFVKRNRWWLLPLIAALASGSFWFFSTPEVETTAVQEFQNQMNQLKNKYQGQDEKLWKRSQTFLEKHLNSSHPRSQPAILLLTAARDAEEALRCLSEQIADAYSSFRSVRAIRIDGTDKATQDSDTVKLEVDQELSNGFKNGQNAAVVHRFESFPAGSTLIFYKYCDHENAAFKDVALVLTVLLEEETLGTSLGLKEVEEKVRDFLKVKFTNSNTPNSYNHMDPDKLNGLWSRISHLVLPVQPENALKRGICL
# [10] = target: Alpha-bungarotoxin (Bungarus multicinctus) (UniProt P60615); experiment: alpha-bungarotoxin binders on microarray, profiling panel, artefact control for SMM control protein annotation, biochemical, small-molecule microarray, Alexa647 label, 635/667 nm fluorescence (AID 1117); settings: alpha-BTX-A647 binding fluorescence, higher = more signal
# Alpha-bungarotoxin (Bungarus multicinctus), sequence (P60615 whole entry, looked up): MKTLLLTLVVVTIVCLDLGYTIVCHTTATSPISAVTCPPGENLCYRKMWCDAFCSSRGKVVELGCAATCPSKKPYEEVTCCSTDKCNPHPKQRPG
Structure (SMILES),composite z-score [1],z-score [2],composite z-score [3],composite z-score [4],composite z-score [5],composite z-score [6],composite z-score [7],composite z-score [8],composite z-score [9],composite z-score [10]
O=C1O[C@@H](c2ccccc2)[C@@H](c2ccccc2)N2[C@@H](c3ccccc3OCCO)[C@]3(C(=O)Nc4ccc(C#CC5(O)CCCCCC5)cc43)[C@@H](C(=O)Nc3nc4ccccc4s3)[C@H]12,1.38,-3.09,0.628,0.688,0.226,-0.0495,-0.0685,-0.0065,0.367,0.744
COC(=O)c1ccc(OC)c(/C=C\CC(OC(C)=O)c2ccccc2)c1 (stereo not given),-0.5,-1.14,0.374,0.461,0.193,-0.237,0.0668,-0.397,-0.129,0.808
C=C(CCCC)C(=O)CC[C@H](OC(=O)c1cccnc1)c1cccc(OCCO)c1,0.343,-3.04,0.0112,-0.538,-0.993,-0.0107,-0.0035,-0.356,0.479,-0.0331
COCCCNC(=O)[C@@]1(CCC(=O)OC(C)(C)C)N=C(c2ccc(OCCCO)cc2)O[C@H]1c1ccccc1CN=[N+]=[N-],1.49,0.43,-0.139,1.39,0.854,0.112,0.0898,1.36,2.28,2.19
COc1cccc(C(=O)O[C@H]2CC[C@]3(C)C4=C(CCC3C2(C)C)[C@]2(C)CC[C@H]([C@H](C)CCCC(C)C)[C@@]2(C)CC4)c1 (stereo not given in full),-0.212,0.004,0.359,-0.0348,-0.441,-0.202,-0.138,-0.0689,0.105,0.3
O=C/C=C/c1ccc(Cl)cc1,-1.74,-0.482,0.163,-0.925,-0.0367,-0.0846,-0.147,-0.426,-0.381,0.0933
Cc1ccc(S[C@]2(C(=O)NC3CC3)CC(=O)N(Cc3ccccc3)[C@@H]2c2ccc(CO)cc2)cc1,-0.269,-0.921,-1.19,-0.274,0.176,-0.197,-0.237,0.314,1.39,0.848
COC(=O)[C@@]1(Cc2ccccc2N=[N+]=[N-])COC(c2ccc(OCCCO)cc2)=N1,1.02,-0.0499,-0.675,0.238,0.0554,-0.15,0.333,0.0531,0.852,1.4
CC(C)C(=C=CC[C@H](O)c1cccc(OCCO)c1)C[C@H](O)COCc1ccccc1,0.0677,-0.285,-0.0641,-0.53,-0.981,-0.096,0.0062,0.0308,1.14,0.0589
C[C@]1(C(=O)NCc2ccccc2)c2ccccc2C(=O)N(Cc2ccc(OC(F)(F)F)cc2)[C@H]1c1ccc(CO)cc1,1.39,0.0711,-0.579,-0.119,0.122,-0.0882,-0.304,-0.381,0.696,-0.141
COc1ccc(CCNC(=O)[C@@H]2c3ccccc3C(=O)N(Cc3ccc(OC(F)(F)F)cc3)[C@H]2c2ccc(CO)cc2)cc1,1.38,-1.81,-0.264,0.107,-0.12,-0.146,-0.147,0.28,1,-0.0177
CC(=O)NCCCC[C@@H]1NC(=O)[C@@H]2C[C@H](C(=O)NCCCCCCNC(=O)CS)[C@H](c3ccc(O)cc3)N2C1=O,1.07,0.391,-0.746,0.725,0.31,-0.211,-0.0643,-0.158,1.15,1.36
CCOC(=O)[C@H]1C[C@H]2O[C@@]23C[C@H]1C(=O)N1CCCC1[C@@H]3O[Si](C)(C)C(C)(C)C (stereo not given in full),-0.917,-0.633,-0.0688,-0.821,-0.392,-0.184,-0.138,-0.202,-0.132,-0.789
C=C(COC)C(=O)CC[C@H](OC(C)=O)c1cccc(OCCO)c1,-0.76,-0.574,-0.729,-0.779,-0.773,-0.124,0.111,-0.0428,0.8,1.24
C=CC[C@@]1(C(=O)NCC(O)CO)N=C(c2ccc(OCCCO)cc2)O[C@@H]1c1ccccc1N=[N+]=[N-] (stereo not given in full),1.49,-0.747,-0.709,1.61,0.643,-0.0846,0.0062,1.39,2.06,1.12
COCCOC(=O)N1C(=O)[C@@]2(c3cc(C#CC4=CCCCC4)ccc31)[C@H](C(=O)N1CCc3cc(OC)c(OC)cc3C1)[C@H]1C(=O)O[C@H](c3ccccc3)[C@H](c3ccccc3)N1[C@@H]2c1ccccc1OCCO,0.899,-1.35,0.546,0.805,0.512,-0.107,-0.153,0.365,0.261,0.917
CC(=O)NCCCC[C@@H]1NC(=O)[C@H]2C[C@@H](C(=O)NCCCCCC[N+](C)(C)C)[C@@H](c3cccc(OCCO)c3)N2C1=O,1.1,-0.0914,1.02,0.0227,-0.34,-0.0792,-0.0709,0.019,0.595,2.04

Structure (SMILES),composite z-score [1],z-score [2],composite z-score [3],composite z-score [4],composite z-score [5],composite z-score [6],composite z-score [7],composite z-score [8],composite z-score [9],composite z-score [10]
N#Cc1ccc(NN2C(C(O)c3cccs3)C=CC3C(=O)N(c4ccccc4)C(=O)C32)cc1 (stereo not given),0.809,-0.0582,0.268,0.41,0.314,0.0709,-0.0977,1.43,1.52,0.122
Cc1ccc(F)cc1S(=O)(=O)N[C@@H]1CCN(Cc2ccc(-c3ccccc3)cc2)C1,0.504,-4.36,0.473,-0.452,-0.578,-0.129,-0.0011,-0.316,0.668,0.116
CCOc1cc(C(O)C2C=CC3C(=O)N(c4ccccc4)C(=O)C3N2Nc2ccc([N+](=O)[O-])cc2)ccc1O (stereo not given),0.532,-0.31,0.173,-0.085,-0.255,-0.0165,-0.0849,-0.489,0.0762,0.0502
N#Cc1ccc(NN2C(C(O)C3CCCCC3)C=CC3C(=O)N(c4ccccc4)C(=O)C32)cc1 (stereo not given),1.48,-0.785,0.0137,1.82,0.779,0.0859,0.294,1.32,-0.102,1.09
COCCOC(=O)N1C(=O)[C@@]2(c3cc(C#CCNC(N)=O)ccc31)[C@H](C(=O)N1CCc3cc(OC)c(OC)cc3C1)[C@H]1C(=O)O[C@H](c3ccccc3)[C@H](c3ccccc3)N1[C@@H]2c1ccc(OCCO)cc1,0.581,-0.45,0.556,0.432,-0.178,-0.0236,0.0637,-0.794,0.5,0.399
COCCOC(=O)N1C(=O)[C@@]2(c3cc(C#CCC(C(=O)OC)C(=O)OC)ccc31)[C@H](C(=O)N1CCN(c3ncccn3)CC1)[C@H]1C(=O)O[C@H](c3ccccc3)[C@H](c3ccccc3)N1[C@@H]2c1ccc(OCCO)cc1,1.34,-0.974,0.521,0.505,-0.127,-0.0778,-0.2,-0.213,0.383,0.536
O=C1N(CCS(=O)(=O)c2ccccc2)Cc2ccccc2[C@H]2OC(c3ccc(OCCCO)cc3)=N[C@@]12CCS(=O)(=O)c1ccccc1,0.961,-1.55,0.558,1.25,0.38,0.115,0.0348,0.763,1.41,1.97
COc1ccc([Si](C)(C)[C@@H]2[C@@H](CC(=O)N3CCC[C@H]3CO)O[C@]3(C(=O)N(C)c4c(Br)cc(C)cc43)[C@H]2C)cc1,1.28,-2.05,0.396,0.207,0.0431,0.0219,-0.0035,-0.229,0.948,0.338
O=C1N(CCS(=O)(=O)c2ccccc2)Cc2ccccc2C[C@]12N=C(c1ccc(OCCCO)cc1)O[C@@H]2c1ccccc1,-0.183,-2.19,0.947,2.54,0.422,0.122,0.21,1.21,1.88,1.59
CCCCCN1CC=CC23O[C@@H]4/C=C\CCC(C)OC(=O)C4[C@H]2C(=O)N(CCCCCO)[C@@H]3C1=O (stereo not given in full),-1.38,0.0822,-0.594,-0.476,-0.561,-0.298,-0.147,-0.24,-0.912,-0.937
CCCCC=C[C@@H](NC(=O)c1ccco1)c1ccccc1,-0.244,-0.502,0.0518,1.31,0.137,0.0151,0.356,0.531,-0.153,1.18
COC(=O)[C@@]1(Cc2ccccc2)[C@H]2c3cc(C(=O)N(C)C)n(Cc4cc(C)n(C)n4)c3C[C@H]2CN1C(=O)c1ccccc1,1.02,-0.995,-0.279,1.8,0.908,-0.319,-0.465,-0.199,3.2,0.285
O=C1O[C@@H](c2ccccc2)[C@@H](c2ccccc2)N2[C@@H](c3ccc(O)cc3)[C@]3(C(=O)Nc4ccc(C#CC5(O)CCCCCC5)cc43)[C@@H](C(=O)N3CCCCCCC3)[C@H]12,1.48,-1.29,1.43,2.6,1.61,1.45,2.73,3.67,4.7,3.03
CC(c1ccccc1)C(O)C1C=CC2C(=O)NC(=O)C2N1Nc1ccccn1 (stereo not given),1.35,0.355,0.313,-0.104,-0.487,-0.0478,-0.138,0.496,0.903,0.672
CN(C)C(=O)[C@]1(CCC(=O)OC(C)(C)C)N=C(c2ccc(OCCCO)cc2)O[C@@H]1c1ccccc1N=[N+]=[N-],1.54,0.929,-0.12,1.22,0.463,0.173,0.14,1.02,2.07,1.36
COC(=O)C[C@@H]1C[C@H](C)[C@]2(O1)C(=O)N(Cc1ccccc1)c1ccc(NC(C)=O)cc12,-0.654,-0.249,0.266,-0.595,-0.324,-0.311,-0.543,0.0034,0.458,-0.194
CC=CC(O)C1C=CC2C(=O)N(c3ccccc3)C(=O)C2N1Nc1ccc(C(C)C)cc1 (stereo not given),1.42,0.837,0.363,1.42,0.138,0.0194,0.0469,1.65,0.37,1.78
